Measured values as given in PubChem BioAssay AID1347426 (Functional Genomics Laboratory (NCATS/FGL), 2020).
Among all 31,000 sequences or so, about 1,400 (4.5%) were called active. Many of the other results were omitted from the sample, so actives are more common in it than they were. Unmarked numbers belong to inactive results.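 The calls were made as follows: active = median seed-adjusted z-score above 1 or below -1; inactive = the rest.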

Experiment: Novel Modifiers of Survival Motor Neuron (SMN) Protein: Gene Identification via Genome-wide siRNA Screen;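 also: luminescence tracks full-length SMN protein made from the SMN2 reporter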
Conditions: HEK293T SMN2-luciferase reporter, siRNA knockdown, 72 h; actives lie on both sides
How it was run: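 siRNA screen, 10418 genes ×3 siRNAs; 1 pmol/well, lipid reverse transfection into HEK293T SMN2-luc reporter line. 72 h, 37 °C, 5% CO2; ONE-Glo readout. Data: neg-ctrl normalized, log10, MAD; hit = MAD >1.0 or < -1.0.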

Row | Sequence | median seed-adjusted z-score
1 | UGAGAGCUCUAGAUAUGAATT against ZNF768 | 0.169
2 | ACGGCUCUGUGGACACAGATT against GPR78 | 0.607
3 | GCUCAAAUUGUUUUGCGUUTT against AKR1D1 | 0.211
4 | CAGAGUAUGUAAAUAGACATT against CAPRIN1 | 1.36 (active)
5 | GCAGAGCGGAAGUAAGGAUTT against AFMID | -0.515
6 | CCACCUAUAAAGUUCUAAATT against CAPRIN1 | 1.36 (active)
7 | GGCUAGUAGCUGAACUUCATT against DIMT1L | 0.0156
8 | GGUUAUGUAGUAACGAGUUTT against ALS2 | 0
9 | GUCUGCUUUGUAUAGAUAATT against KLRC3 | 0.833
10 | GUCUUAGAAUGAGUAGCAATT against KCNMA1 | 0
11 | GCACUUAUAUGACAGCGAATT against SIM1 | -0.0177
12 | GAAGGGCCUUUUUAUCCAATT against MCTS1 | 0.116
13 | CAGUAUACCAUCUAACAGATT against CNTN1 | -0.796
14 | GGUUGACAGUGUGCCUAAATT against NRIP1 | 0.789
15 | CCAGAUAUGGUAUCCCAAUTT against ZNF227 | 0.0194
16 | CCAUCGUUUUGGUCUUGUATT against VN1R2 | -0.151
17 | CCAUUAUGAUCGUAAGGCATT against GCNT4 | -0.0629
18 | GCCUGUGACUCAUACUGGATT against ELF5 | -0.45
19 | GAAUGAGGUUGACUUCUAUTT against CASQ2 | 0.4
20 | CGUUGUUUUUGAGCACGUUTT against LMBR1 | 0.236
21 | GGUCAGAGACCAUCCAGAATT against GFRA4 | -1.59 (active)
22 | CAACAGCACCAGUUUGACATT against NAGLU | -0.526

Row | Sequence | median seed-adjusted z-score
23 | GGCUCGCUUUGAAAAGCUATT against LIN7A | -1.39 (active)
24 | GCCUUUCAUCAGAUCUUCUTT against DBX1 | 0.0137
25 | CGACCUUCAAAGUUAACAATT against CLIP1 | 0.853
26 | CGUGGUACCAGACAUCUGATT against CCL17 | 0.178
27 | GCAGGACCCAUUACGGCUATT against DPEP1 | -0.886
28 | ACAAUGAAGUUCUCCCUGATT against PCGF1 | 0.508
29 | GGAACGGGCUGGAGUUAAATT against FUBP1 | -1.52 (active)
30 | GCUUGAAGAGUUUGGCUGGTT against DUSP15 | 0
31 | UGAGUUGCCCUGAUUUGAATT against AIF1 | -0.0293
32 | GAACUAUAUUCUUCUGUGATT against CDH1 | -0.24
33 | CCGUAGCAAUAGUAGGUGUTT against UBA5 | -0.105
34 | CAAGUCCCAUUGAUCCUGATT against HLF | 0.0548
35 | GGAAUGUCACGGCUAAUCATT against PITPNM3 | -0.0378
36 | GGCAAACGAGUGUGCUUCATT against FAM47B | -0.0631
37 | GCUCUAAGGUUACGGAAGATT against MCOLN2 | -0.0234
38 | GGUCAACGAUGACAACCGATT against ITGB4 | -0.226
39 | GCAGCUUCAAGAUCAAUGATT against ANTXR1 | -0.0849
40 | GAAAGAUGCAAAAGACAAATT against SFPQ | -1.15 (active)
41 | GGAAGAUCAUAGAAGUUGATT against SLC1A1 | 0.0967
42 | CAGGCAAAGUUCGACAGUATT against HEPH | -0.293
43 | CUACAGUCGGGAACAUGAATT against CLK3 | -1.11 (active)
44 | GCUGCUCUGUUGAUGCUUATT against POMT1 | 0.327

Row | Sequence | median seed-adjusted z-score
45 | CGCUGGACUUCGUCAAGAATT against KCNC4 | -0.433
46 | GCAUCAGCAUAAGUCCAUUTT against SIAH1 | 1.5 (active)
47 | GCUAGACACCGGACCAAAATT against MMP28 | 0.862
48 | AAUCAAAAGGGAGAACUCATT against HS3ST2 | 0.133
49 | GAGUGAUAUGAAACGGAAATT against NVL | 0.701
50 | CGAAAAACCAUAGACUACATT against WDR33 | 3.27 (active)
51 | CCAAAUACAUCGCAUUAGATT against GTPBP4 | 1.01 (active)
52 | GGAUUUCUCAUGGAAGUUUTT against CUTC | -0.377
53 | AGCCUAUGAUUUUCCUGAATT against PTF1A | 0.482
54 | CAACGGGACUAUUAUGAUATT against HNRNPC | -2.15 (active)
55 | CAAGGUCAAGUGCGAGAAATT against MAFB | 0.674
56 | GGGAAAAAGUUCUUGCGUATT against USP12 | 0.121
57 | GCUGCGAAAGGAUCUCAAATT against UBE3B | 0.0972
58 | GAGCUGAGCUGUCGAUAUATT against SUPT6H | -2.54 (active)
59 | AGAUACUGGUAUUGCUCGATT against SNRPB | -3.17 (active)
60 | CAUUGAAACUGAUAAACCATT against ARCN1 | -1.25 (active)
61 | CAUCAAACCUGGGAACAAATT against ZNF225 | 0.0761
62 | AGUUCUUCCUAAUCCGAGATT against DOLPP1 | 0.00977
63 | GGACAAAGACUGUCGCCUATT against DHX35 | -0.066
64 | GCAUUGAAACGAAUGGGAATT against UBA5 | -0.105
65 | GGUCACCACUUGCAAGCUATT against ANG | -0.481
66 | GAGUAAGUGAAAUAGAACATT against ZBTB26 | 0

Row | Sequence | median seed-adjusted z-score
67 | GAAAUUCCACUGUAUCUAATT against COX7A2 | -0.0808
68 | GUUCCUUAUUGUUAAGGUATT against PCDHB10 | -0.09
69 | GGAUCUUCAAAGUCACGAATT against CACNA1B | 0.0963
70 | GCAGUGCGUUCAGUGCAAATT against FHL2 | 0.475
71 | GGAUCUACGUGUACGUCAATT against LPAR3 | -0.3
72 | GCUUAUACAUUCCGAUGAATT against PTPRZ1 | 1.73 (active)
73 | GCUUCGUGAGCUUUGAUAATT against BRUNOL5 | 0.333
74 | GCAUCACACUCACCAACUATT against GPR124 | 0.00658
75 | AGCAAAGUGUUCUACCUGATT against YWHAG | 1.98 (active)
76 | GGAGCAGUCACUUACAGAATT against PINK1 | 0.192
77 | GAGAAAAUCUAUAUCCGGATT against NR2C2 | -0.498
78 | CAAGGUAUUAUGCAACGUATT against FLG | 0.221
79 | CCCUCGACAGAGUCAGUUUTT against NPC1 | -0.195
80 | AGUCAGCUCCGAUACUUCATT against CAPN10 | 0.364
81 | CACUGUAACGACUUCCUUATT against CCIN | 0.0472
82 | CUAUGGUAAUGUUUGCUUUTT against ZXDB | 0.186
83 | CCACUUUACCCACUACCCATT against ISX | 1.99 (active)
84 | GUUACUCACAUUUUCUUUATT against AKR7A3 | 0.455
85 | GGAGUUACAUCAGACCUAUTT against MOGAT1 | 0.293
86 | GCAAAUGAGUGUGACCUAATT against RAB38 | -0.165
87 | GCAGGGAUCUUACAUCUAUTT against CENTD2 | -0.305
88 | GAAACCCGGUGAAAAGAAATT against VARS2 | 0.288

Row | Sequence | median seed-adjusted z-score
89 | GUAUACCGAUUGAUAACCATT against BTAF1 | -1.19 (active)
90 | CGGUGGUGAAUGAAAGUCATT against FKBP14 | -0.455
91 | CGUCAAUUCCGGUACACUUTT against PIGM | 1.36 (active)
92 | GGCCUAUGCUAAUCAUUCUTT against FANCA | 0.418
93 | CCGAAUCAUUAUGCACCAATT against OCLN | 0.232
94 | UCGUGGAGGUGAUCUAUUATT against RAB6C | -1.08 (active)
95 | CAAGAACUACAGAUUCGUATT against PPP1R13B | 0.0943
96 | GAAACAUCCGUGAAAGAGATT against RABL4 | -0.154
97 | GCUUCAAUGAGACAACCCUTT against IP6K2 | -0.193
98 | CCAUCGUGGUAGAUCCGUUTT against CBL | -0.417
99 | GAAUUUUGAUGUCAUACGATT against DTNB | -0.142
100 | GGUAUUACUUUGCAAUCGATT against CACNA2D1 | -0.541
101 | GCUUUCCGAUGAUGAGAGATT against LEO1 | 1.2 (active)
102 | AGACCAUUGAGACCCGGAATT against PRPH | 0
103 | CUAUCACUCUGGAACUGGATT against SMC2 | -0.052
104 | CCUACUUCGGAGUCUAUGATT against SLC25A4 | -0.379
105 | CGGCGUCUCUACUACGUCUTT against CLEC11A | -1.1 (active)
106 | UAAUGACCCUAUCUAUAAATT against UGT2B17 | -0.0203
107 | CAACAAGUGUAACGACGAUTT against SMPD3 | -0.0115
108 | GGUGAAUGCUGAUGACUCUTT against CLDN16 | -0.868
109 | CAGCCCAAGUGUCGCCUUATT against PAX9 | -1.16 (active)
